A selection: hits, their analogues and other compounds. The true share with any hit is near 18%.
TGFb SMAD3 inh: blocks TGF-b signaling; HepG2 CAGA-GFP TGF-b/SMAD3 reporter, GFP fluorescence, 18 h; TGF-beta stimulated, 500 pg/mL final; Potency, µM (titrated, usually from 46.1 µM), for inactives: at the highest dose activity, negative = inhibition, usual class: inhibitors; actives 1.2% (n = 410,000); further: potency means the concentration at half of the fitted maximal effect; on the % scale 0 is the no-effect control and ±100 the full control effect; nearly all actives have a fitted effect of over 65% in size
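Using HEPG2 CAGA-GFP reporter cells at 1000 cells/well, we pinned test compounds, stimulated with recombinant TGF-beta (500 pg/mL final) and measured total well GFP after 18 h.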
TDP1 cell CPT: growth inhibition of DT40 Tdp1-/-;hTDP1 cells with camptothecin (screen for TDP1 inhibitors); Potency, µM (series often up to 46.2 µM), for the others: top-dose activity change, negative = growth inhibition, hits mostly inhibitors; actives 12% (n = 420,000); chicken DT40 Tdp1-/-;hTDP1 cells + 20 nM CPT, ATP luminescence, 48 h; further: potency means the concentration at half of the fitted maximal effect; on the % scale 0 is the no-effect control and ±100 the full control effect; nearly all actives have a fitted effect of over 55% in size
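Cell growth measured by CellTiter-Glo luminescence after a minimum 48 h, 37 C compound exposure with 20 nM CPT in Tdp1-knockout DT40 cells stably expressing hTDP1, seeded 400/well; qHTS titration format.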
IL1B secr inh: blocks inflammasome-driven IL-1 beta release; THP-1 LPS/ATP IL-1B secretion, AlphaLISA, 16 h; active compounds read low; activity change, % at 57.5 µM; actives 4.7% (n = 360,000); AID 743279; in the data active means activity change below about -50%; inconclusive means mostly about -30% to -49%; further: on the % scale 0 is the no-effect control and ±100 the full control effect
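THP-1 cells pretreated 1 hr with compounds (up to 57.5 uM final), then stimulated with LPS (250 ng/mL final) plus ATP (1.25 mM final); secreted IL-1B measured by AlphaLISA after 16 hr, decreased signal indicating inhibition.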
DT40 TDP1 no CPT: qHTS for Inhibitors of human tyrosyl-DNA phosphodiesterase 1 (TDP1): qHTS in cells in absence of CPT; actives 15% (n = 420,000); Potency, µM (top dose mostly 46.2 µM), inactives show at the top dose activity change, negative = growth inhibition, hits mostly inhibitors; DT40 Tdp1-/- hTDP1 cells, no CPT, ATP luminescence, 48 h; further: potency means the concentration at half of the fitted maximal effect; on the % scale 0 is the no-effect control and ±100 the full control effect; nearly all actives have a fitted effect of over 55% in size
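DT40 Tdp1-/-;hTDP1 cells, no CPT (DMSO vehicle only), 400 cells/well; compounds pin-transferred; ≥48 hr, 37 °C; CellTiter-Glo 30 min RT dark, luminescence read.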
TDP1 block: blocks human tyrosyl-DNA phosphodiesterase 1; Potency, µM (highest dose often 130 µM), for inactives: top-dose activity change, negative = inhibition, hits mostly inhibitors; recombinant TDP1, AlphaScreen DNA substrate cleavage; actives 0.28% (n = 350,000); AID 485290; further: potency means the concentration at half of the fitted maximal effect; on the % scale 0 is the no-effect control and ±100 the full control effect; nearly all actives have a fitted effect of over 40% in size
Target sequence (Q9NUW8 whole entry, looked up): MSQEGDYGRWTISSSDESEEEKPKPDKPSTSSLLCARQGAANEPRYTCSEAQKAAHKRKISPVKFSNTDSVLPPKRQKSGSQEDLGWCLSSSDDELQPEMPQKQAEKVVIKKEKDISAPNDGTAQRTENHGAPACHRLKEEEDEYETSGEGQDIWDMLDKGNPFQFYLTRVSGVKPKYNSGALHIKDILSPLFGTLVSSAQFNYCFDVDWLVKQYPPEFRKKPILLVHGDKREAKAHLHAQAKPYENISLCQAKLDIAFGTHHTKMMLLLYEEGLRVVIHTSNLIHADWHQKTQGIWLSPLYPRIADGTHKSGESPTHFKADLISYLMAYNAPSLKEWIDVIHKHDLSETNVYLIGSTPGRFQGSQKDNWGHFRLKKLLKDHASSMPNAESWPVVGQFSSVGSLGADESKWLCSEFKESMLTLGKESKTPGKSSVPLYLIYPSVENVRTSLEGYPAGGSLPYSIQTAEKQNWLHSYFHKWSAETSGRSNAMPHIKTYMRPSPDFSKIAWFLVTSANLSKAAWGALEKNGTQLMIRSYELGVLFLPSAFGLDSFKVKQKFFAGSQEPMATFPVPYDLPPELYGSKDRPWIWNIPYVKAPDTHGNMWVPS
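E. coli-derived human Tdp1, 1 nM final. Cpd preinc 15 min RT; substrate 15 nM final, 5 min RT; AS bead mix 10 ug/ml final, 10 min RT. Signal loss = tyrosine-FITC cleavage. No-enzyme wells = max signal.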
HepG2 viability: HepG2 cytotoxicity, counter-screen for TGF-b inhibitors | HepG2 CAGA-GFP viability, ATP luminescence, 18 h | actives 0.76% (n = 410,000) | AID 588856 | Potency, µM (series often up to 46.1 µM), without a hit: top-dose activity change, negative = cytotoxicity, actives largely listed as cytotoxic; further: potency means the concentration at half of the fitted maximal effect
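CellTiter-Glo luminescence gave cytotoxicity after 18 hours at 37 degrees C. The cells were HepG2 CAGA-GFP in 1% FBS DMEM, stimulated with 500 pg/mL TGF-beta after compound addition. %Activity was normalised to no-cell wells (complete cell-killing) and DMSO (no toxicity), and curves were fitted and classified.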
Numbers without * were called inactive; ? = inconclusive; . = no result shown; ! = repeats disagree; [ ] = another dose, or the depositor's remark. Unless noted, the call rests on the fitted dose curve; in most records, active means well fitted curve in the direction sought with a large enough effect; inconclusive means small, poorly fitted or top-dose-only effect, or another doubt; inactive means no such curve, though single readings can be large; an effect the other way counts as inactive or inconclusive.

SMILES	TGFb SMAD3 inh	TDP1 cell CPT	IL1B secr inh	DT40 TDP1 no CPT	TDP1 block	HepG2 viability
COc1ccc(Cc2c(C(C)(C)C)nc3ccc(C)cn23)c(C)c1	-7.5%	14.6µM*	-14.0	13µM*	.	-25.3%
Fc1ccccc1C1=NC(c2ccc(C(F)(F)F)cc2)=Nc2ccccc2N1	0.8%	?	.	?	4.7%	-26.6%
CCCc1c(C(=O)NNc2ccccc2OC)cnn1-c1ccccc1	5.9%	-19.0%	-52.2*	-18.5%	7.1%	-42.5%
Cn1c(=S)oc2ccccc21	0.0%	24.4%	3.3	-5.2%	2.9%	-70.0%
Cc1ccc(OCC(=O)Nc2cccc3ccc(C)nc23)c(C)c1	-6.2%	?	.	?	-1.9%	-1.2%
COC(=O)N1CCC2(CCN(Cc3cc(C(F)(F)F)cc(C(F)(F)F)c3)CC2)CC1	.	?	.	14.6µM*	.	.
CN(C)c1ccc(O)c2c1CC1CC3[C@@H](N(C)C)C(=O)C(C(N)=O)C(=O)[C@]3(O)C(=O)C1C2=O (some centres undefined)	-3.0%	6.51µM*	-20.2	4.11µM*	.	-23.1%
Cc1ccc(NC(=O)CNC(=O)Cc2cccc3ccccc23)c(O)c1	-0.5%	-2.2%	28.3	-0.6%	-11.8%	4.1%
COc1cc(C2CC(=O)N(c3ccc(C)cc3)C(=O)C2)cc(OC)c1OC	25.6%	1.84µM*	36.4	1.84µM*	-3.1%	-5.1%
COc1ccc(SCC(Cc2ccccc2)N2CCN(CC(C)C)CCC2=O)cc1 (centres undefined)	?	.	.	.	.	-30.2%
CC(=O)Nc1ccc(-c2ccnc3c2CC(C(=O)Nc2ccccc2)O3)cc1 (centres undefined)	8.3%	4.61µM*	-26.0	5.8µM*	.	3.6%
OCCOCCn1c(C2CCCN2c2nc(-c3ccc(F)cc3)cs2)nc2cc(C(F)(F)F)ccc21 (centres undefined)	?	16.4µM*	-12.2	?	.	-19.1%
Cc1cc(C)c(O)c(-c2n[nH]c3c2C(c2cccc(O)c2)N(Cc2ccco2)C3=O)c1 (centres undefined)	?	?	?	?	9.4%	-97.7%
O=C(Nc1ccccc1F)c1cnn2c1NC(=C1CC1)C=C2C(F)F	.	-3.4%	.	-11.8%	.	.
CC(=O)c1ccc(-n2cc(-c3ccc(C(C)(C)C)cc3)[n+]3c2SCCC3)cc1	0.0%	0.206µM*	-24.8	0.164µM*	5.1%	-7.7%
Cc1nc2ccccn2c1C(=O)NNC(=O)Nc1cccc(C(F)(F)F)c1	1.7%	0.9%	7.4	-3.5%	0.7%[56.1 µM]	-69.6%
COc1ccc(CCNc2cc(C)nc3c(-c4ccccc4)c(C)nn23)cc1OC	?	?	4.7	16.4µM*	2.7%	0.2%
COc1ccc2c(c1)c1c(c(=O)n(Cc3ccccc3)c(=O)n1CC(=O)NCc1ccccc1)n2C	12.0%	-12.7%	.	-11.4%	2.8%	-0.2%
CCOC(=O)Cn1nnnc1C(CC)N(Cc1cc2ccc(C)cc2[nH]c1=O)C1CCCC1 (centres undefined)	?	0.9%	-0.1	?	2.6%	-5.3%
N#Cc1ccccc1Sc1ccccc1C(=O)NCC(c1ccco1)N1CCCC1 (centres undefined)	0.0%	23.1µM*	-13.1	?	0.5%[0.505 µM]	-1.9%
Cc1ccc(CN2C(=O)CSCC2(C)C(=O)NCc2ccccc2)cc1 (centres undefined)	.	20.6µM*	-9.7	?	.	.
Cc1ccccc1CN1C(=O)c2ccccc2Sc2ccc(C(=O)NCc3cccs3)cc21	?	23.1µM*	.	23.1µM*	-2.6%	-21.1%
COC(=O)[C@]1(CC(C)C)N[C@H](c2ccc(-c3cccc(Cl)c3)cc2)[C@@H]2C(=O)N(C)C(=O)[C@@H]21	-34.9%	13µM*	?	25.9µM*	-2.2%	-24.1%
Nc1[nH]n2c(=O)c3c(nc2c1N=Nc1ccccc1)CCCC3	-0.4%	?	-26.2	18.4µM*	5.9%	-19.5%
CCCCCCCCCOC(=O)C[n+]1csc(CCO)c1C	0.3%	?	-18.9	10.3µM*	-2.6%	-12.7%
SMILES	TGFb SMAD3 inh	TDP1 cell CPT	IL1B secr inh	DT40 TDP1 no CPT	TDP1 block	HepG2 viability
CC1CC(C)CN(C(=O)c2nn(C)c3c2CSc2ccccc2-3)C1 (centres undefined)	-20.2%	?	-28.2	23.1µM*	.	-30.5%
CC(C(c1cccs1)c1c(N)n(C)c(=O)n(C)c1=O)[N+](=O)[O-] (centres undefined)	0.0%	-5.0%	-21.0	?	-1.9%	-25.5%
O=C(NCCc1ccc2c(c1)OCCO2)c1cc(S(=O)(=O)N2CCCC2)ccc1Cl	?	18.4µM*	11.1	?	3.5%	-6.3%
Cc1ccccc1Cn1c(CN2CCC(C(=O)NCc3cccnc3)CC2)cc2ccccc21	15.8µM*	?	.	?	7.4%	-44.6%
CC(=O)Nc1ccc(NC(=O)CCn2c(=S)oc3ccccc32)cc1	2.1%	-9.7%	4.5	20.5%	1.2%	-7.6%
CCOC(=O)C1(C)CCCN1C(=O)c1cccs1 (centres undefined)	-7.2%	-28.2%	20.1	-11.4%	.	-18.9%
CCCn1c2ccccc2c2cnn(CC(=O)NCCc3ccc(C)cc3)c(=O)c21	-2.0%	?	.	?	7.5%	-13.7%
CCOC(=O)C1CCCN(C(=O)CN2C(=O)NC(C)(c3ccc4ccccc4c3)C2=O)C1 (centres undefined)	-16.7%	-28.0%	-26.4	-15.1%	-7.8%[0.505 µM]	-2.8%
CCn1c(SCCN2CCCCC2)nc2c1c(=O)n(C)c(=O)n2C	8.0%	-5.3%	-1.2	-8.7%	.	1.5%
O=S(=O)(NC1CC(NS(=O)(=O)OCC(Cl)(Cl)Cl)C2CCCCC12)OCC(Cl)(Cl)Cl (centres undefined)	?	14.6µM*	-18.9	14.6µM*	.	-80.4%
